Several values for one entry are separate records, joined by “and”; a condition that tells them apart may be missing. Identical values can stand only once. Inconclusive results are not listed. A call without a number means that no potency is given here. Where a structure was tested more than once in an assay, its records may differ in their call. Activity calls are given as the source filed them. Calls follow the shape of the full dose curve.
Assay: qHTS assay for small molecule disruptors of the mitochondrial membrane potential - cell viability (AID 720634); also: nearly all actives have a fitted effect of over 20% in size
Details: HepG2 viability, ATP luminescence (CellTiter-Glo), 1 h; series mostly up to 83.2 µM
Description: U.S. Tox21 Program National Center for Advancing Translational Sciences [NCATS] NIH Chemical Genomics Center [NCGC] U.S. Environmental Protection Agency [EPA] National Institutes of Environmental Health Sciences [NIEHS] National Toxicology Program [NTP] U.S. Food and Drug Administration [FDA] Tox21 Assay Overview: Mitochondrial membrane potential (MMP), one of the parameters for mitochondrial function, is generated by mitochondrial electron transport chain that creates an electrochemical gradient by a series of redox reactions. This gradient drives the synthesis of ATP, a crucial molecule for various cellular processes. Measuring MMP in living cells is commonly used to assess the effect of chemicals on mitochondrial function; decreases in MMP can be detected using lipophilic cationic fluorescent dyes. […] The dye accumulates in the mitochondria of healthy cells as aggregates, with red fluorescence. The mitochondrial potential decreases and the dye could not accumulate in the mitochondria and remains in the cytoplasm in monomers, with green fluorescence. In addition to the mitochondrial potential assay, these cells were also used to test the cytotoxicity by determining the cell viability in the culture based on the quantitation of ATP present. The cytotoxicity was measured in the same assay well of MMP assay.
Tox21 Assay Protocol Summary: 2,000 HepG2 cells in 5 uL/well were dispensed into black, clear-bottom 1536-well plates using a Multidrop Combi (Thermo Scientific) dispenser. The assay plates were incubated for an overnight at 37 C to allow cells to attach to the wells, followed by the transfer of 23 nL compound or DMSO vehicle by a pin tool (Kalypsys). The plates were incubated for 1 hr at 37 C and 5% CO2, followed by the addition of 5 uL of 2X m-MPI dye into each well using Flying Reagent Dispenser (Aurora Discovery) and then CellTiter-Glo reagent was added at 4 uL/well and incubated 30 min at room temperature. Then luminescence intensity was quantified on a ViewLux CCD-based plate reader.
Potency is read from the fitted curve at half-maximal effect.

Structure (SMILES)	Potency
CC(=O)CC(=O)Nc1ccc2[nH]c(=O)[nH]c2c1	inactive
CC(N)=O	inactive
NCCCCCC(=O)O	inactive
NNCCc1ccccc1	inactive
O=C(Oc1ccccc1)c1ccccc1O	inactive
CN(C)c1ccc2nc3ccc(=[N+](C)C)cc-3sc2c1	10.6 µM (active) and 23.4 µM (active) and 61.1 µM (active)
CC(=O)N[C@@H](CS)C(=O)O	inactive
CCCCCCCCCCCCc1ccccc1O	inactive
CCn1c2ccccc2c2cc(N)ccc21	inactive
C=CC(=O)OCCCCCCCC	inactive
CCOc1ccccc1C(N)=O	inactive
CCCNC(C)C(=O)Nc1ccccc1C (stereo not given)	inactive
OCCOCCN1CCN(C(c2ccccc2)c2ccc(Cl)cc2)CC1 (stereo not given)	inactive
CCN(CC)CCOc1ccc(/C(=C(\Cl)c2ccccc2)c2ccccc2)cc1	inactive
CCOC(=O)C(C)C(C)=O (stereo not given)	inactive
CCc1ccc(C(c2ccc(CC)cc2)C(Cl)Cl)cc1	inactive
CC1=C(C=O)C(C)(C)CC=C1	inactive
CCCCCCCCCCCCCCCCCl	inactive
CCCCCCC(O)CCCCCCCCCCC(=O)O (stereo not given)	inactive and 54.5 µM (active)
O=C(O[C@@H]1Cc2c(O)cc(O)cc2O[C@@H]1c1cc(O)c(O)c(O)c1)c1cc(O)c(O)c(O)c1	inactive

Structure (SMILES)	Potency
O	inactive
CC(C)(C)c1ccc(O)c(C(C)(C)C)c1	24.2 µM (active)
O=C1OC2(c3ccc(O)cc3Oc3cc(O)ccc32)c2ccccc21	inactive
CCCCCC(=O)O[C@]1(C(C)=O)CC[C@H]2[C@@H]3CCC4=CC(=O)CC[C@]4(C)[C@H]3CC[C@@]21C	inactive
CCn1cc(C(=O)O)c(=O)c2cc(F)c(N3CCNC(C)C3)c(F)c21 (stereo not given)	inactive
CCCCCCCCCCCCCC[P+](CCCC)(CCCC)CCCC	34.2 µM (active) and 24.3 µM (active)
CCc1cc(C(C)(C)C)c(O)c(C(C)(C)C)c1	inactive
COC(=O)/C=C/c1ccccc1	inactive
CCCC(=O)c1ccccc1	inactive
Cc1cc(C(C)(C)C)c(O)c(C(C)(C)C)c1	inactive
CC(=O)OCCOCCOCCOC(C)=O	inactive
COc1ccc(COC(C)=O)cc1	inactive
CC[C@H]1CN2CCc3cc(OC)c(OC)cc3[C@@H]2C[C@@H]1C[C@H]1NCCc2cc(OC)c(OC)cc21	inactive
CCCCC(CC)COC(=O)CC(C(=O)OCC(CC)CCCC)S(=O)(=O)O (stereo not given)	inactive
CNC1(C)C2CCC(C2)C1(C)C (stereo not given)	inactive
[Cl][In]([Cl])[Cl]	inactive
Oc1ccc(Cl)cc1Cc1cc(Cl)ccc1O	6.68 µM (active) and 221 nM (active)
CCN(CC)C(=O)Nc1ccc(OCC(O)CNC(C)(C)C)c(C(C)=O)c1 (stereo not given)	inactive
OCC(CO)N[C@H]1C[C@](O)(CO)[C@@H](O)[C@H](O)[C@H]1O	inactive
O=C(O)CP(=O)(O)O	inactive

Reference: PubChem BioAssay (Tox21)
